In all, about 110,000 compounds were measured (“z-score”: median about -0.1, highest 2% from about 2 on). This excerpt belongs to a sample that is enriched for the highest values. The source made the active and inactive calls.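 How the source made its calls: active means z-score in the third read window above 3 or below -3; inactive means the rest.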

For this test, the target named is Metabotropic glutamate receptor 8 (Rattus norvegicus) (UniProt P70579). Description: rat mGluR8 modulators via GIRK flux, primary screen, cell-based, thallium flux, HTS (AID 488969). The note with it: HEK293 rat mGluR8, GIRK (G protein-gated inwardly rectifying potassium channel) thallium flux, FluoZin2; at 10 µM; stronger effect = higher value; submaximal glutamate (EC20) added with thallium.
Sequence of Metabotropic glutamate receptor 8 (Rattus norvegicus) (P70579 whole entry, looked up): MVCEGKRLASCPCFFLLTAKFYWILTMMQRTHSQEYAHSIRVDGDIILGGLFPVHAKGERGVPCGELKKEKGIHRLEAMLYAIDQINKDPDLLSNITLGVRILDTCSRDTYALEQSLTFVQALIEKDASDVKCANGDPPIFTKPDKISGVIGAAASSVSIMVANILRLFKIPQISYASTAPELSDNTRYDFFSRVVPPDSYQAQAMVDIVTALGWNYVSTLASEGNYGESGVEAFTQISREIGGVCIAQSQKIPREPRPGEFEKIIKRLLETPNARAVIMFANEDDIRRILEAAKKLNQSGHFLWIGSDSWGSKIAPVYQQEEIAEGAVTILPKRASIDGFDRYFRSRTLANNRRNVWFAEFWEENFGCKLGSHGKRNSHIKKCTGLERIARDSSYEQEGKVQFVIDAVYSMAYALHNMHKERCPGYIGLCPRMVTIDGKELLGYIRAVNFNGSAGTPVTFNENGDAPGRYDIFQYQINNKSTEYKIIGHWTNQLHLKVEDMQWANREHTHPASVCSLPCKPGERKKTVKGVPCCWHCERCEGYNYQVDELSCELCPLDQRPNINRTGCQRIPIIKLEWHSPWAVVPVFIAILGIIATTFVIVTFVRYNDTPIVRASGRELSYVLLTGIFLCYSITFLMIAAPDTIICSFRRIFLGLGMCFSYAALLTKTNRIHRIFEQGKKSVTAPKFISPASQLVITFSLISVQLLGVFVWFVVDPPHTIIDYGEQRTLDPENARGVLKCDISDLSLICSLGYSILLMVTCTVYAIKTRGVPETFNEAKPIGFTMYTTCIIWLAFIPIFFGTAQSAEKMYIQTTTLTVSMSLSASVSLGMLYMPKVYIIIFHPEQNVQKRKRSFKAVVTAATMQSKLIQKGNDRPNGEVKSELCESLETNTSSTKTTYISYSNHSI
`CCOc1ccc2nc(NC(=O)c3ccoc3C)sc2c1` yielded a z-score of -0.855.

Consider `CCC(=O)N1CCc2cc(S(=O)(=O)CCC(=O)NCCc3ccccc3)ccc21`, for which the z-score was -0.24.

For the molecule `O=C(NC(=S)Nc1ncc(Br)cc1Br)c1cncc(Br)c1`, the z-score was 0.278.

Consider `Cc1cccc(Nc2nnc(SCC3CCCCO3)s2)c1C` (stereo not given), for which the z-score was found to be -0.0272.

`Cc1ccsc1C(=O)OCC(=O)N1CC(=O)Nc2ccccc21` displayed a z-score of -0.081.

`Cc1cccc(NC2=NC(=S)N(CC#N)C23CCCCC3)c1` showed a z-score of 1.02.

With `COc1cc(S(=O)(=O)N(Cc2ccccn2)Cc2ccco2)ccc1-n1cnnn1`, the z-score was -0.493.

Molecule `CN(CC(=O)NCCN1CCN(c2ccccc2)CC1)S(=O)(=O)c1ccc2c(c1)CCC(=O)N2` returned a z-score of 0.291.

On to `COCCn1c(C)cc(C(=O)COC(=O)c2ccc(NC(=O)CC#N)cc2)c1C`, for which the z-score is -0.449.

Molecule `CCCCc1ccc(Nc2ncnc3nc[nH]c23)cc1` registered a z-score of 2.82.

Molecule `CNCCCC1Sc2ccccc2Oc2ccccc21` (stereo not given) came in with a z-score of 2.85.

Molecule `COc1ccc(OC)c(NC(=O)C2CC(=O)n3ncnc3N2)c1` (stereo not given) displayed a z-score of -0.244.

As to `CCCOc1ccc(/C=N/NC(=O)C(=O)Nc2ccccn2)cc1`, the z-score is 3.92 (active).

`Cc1ccccc1NC(=O)COC(=O)/C=C/c1cn(-c2ccccc2)nc1-c1cccnc1` gave a z-score of -0.0968.

In turn, `O=C(Nc1cccc(-c2nnc(-c3ccccc3)o2)c1)C1CCCO1` (stereo not given) yielded a z-score of 3.

In turn, `C/C(=N\NC(=O)c1ccc(Cl)c(Cl)c1)c1cccc(NC(=O)C(C)C)c1` had a z-score of 0.0284.

For the molecule `CC(C)(C)NC(=O)C1CCCN(S(=O)(=O)c2cccc3cccnc23)C1` (stereo not given), the z-score was determined as -0.133.

For the molecule `COc1ccccc1C(=O)NCc1ccccc1`, the z-score is -0.524.

Turning to `CCc1ccc(-n2cc(-c3ccc([N+](=O)[O-])cc3)[nH]c2=S)cc1`, the z-score was 0.69.

`O=C(CCS(=O)(=O)c1ccc(Cl)cc1)NCCN1C(=O)S/C(=C\c2ccccc2F)C1=O` yielded a z-score of -0.162.

As for `N#CC1=C(S)N=C(N)C(c2nc(-c3ccccc3)cs2)C12CCCC2` (stereo not given), the z-score is 0.271.

Molecule `CCOC(=O)C1CCN(C(=O)COc2ccc(Cl)cc2Cl)CC1` gave a z-score of -0.471.

In turn, `Cc1cccc(C)c1OCCCN1CCCC1` registered a z-score of 0.0506.

`CCN(CC)S(=O)(=O)c1ccc(NC(=O)Cn2cnc3ccccc3c2=O)cc1` displayed a z-score of -0.403.

Turning to `CCOc1ccc(OCC)c(-c2c(=O)n(OCc3ccccc3Br)c3ccccc3[n+]2[O-])c1`, the z-score is 1.8.

Consider `O=C(NCCN1CCCCC1)c1ccco1`, for which the z-score was determined as 0.151.

For the molecule `CN(C)CCCOc1ccc(C(C)(C)c2ccccc2)cc1`, the z-score is 3.07 (active).

With `O=C(CSc1nnc2n1CCCN2C(=S)Nc1ccc(Cl)cc1)c1ccccc1`, the z-score was -0.14.

In the case of `COc1cccc(C(=O)CN2CCN(S(=O)(=O)c3ccc(Br)cc3)CC2)c1`, the z-score is -0.472.

Turning to `Cc1noc(C(=O)NCc2ccccc2)c1Cl`, the z-score is -0.324.

In the case of `Cc1ccc2c(c1)/C(=N/OS(=O)(=O)c1ccccc1)CCS2`, the z-score is -0.0781.

The molecule `CCOC(=O)c1cc2c(ccn2C)n1CC(=O)N(Cc1ccccc1)c1ccc(F)cc1` had a z-score of 1.2.

`Cn1c(=O)c2c(nc(CN3CCc4ccccc4C3)n2CC(=O)c2ccccc2)n(C)c1=O` came in with a z-score of -0.969.

With `CCCN(C(=O)CSc1cc(-c2ccccc2)c2ccc(OC)cc2n1)C1CCS(=O)(=O)C1` (stereo not given), the z-score is -0.403.

Consider `Cc1ccc(S(=O)(=O)CC(=O)Nc2nc(-c3ccccc3)cs2)cc1`, for which the z-score was 1.27.

In turn, `O=C(N/N=C\c1ccc([N+](=O)[O-])s1)c1cncc(Br)c1` returned a z-score of -0.156.

Molecule `N#CC(c1ccccc1)c1ccc2c(C(F)(F)F)cc(C(F)(F)F)nc2n1` (stereo not given) had a z-score of 0.135.

Regarding `N#Cc1c(N)nc2c3c(sc(=N)c2c1N)NC(=O)CC3c1ccccc1` (stereo not given), the z-score is -0.0395.

In turn, `CCOc1cc(N2CCOCC2)c(OCC)cc1NC(=O)COC(=O)c1cccc2ccccc12` gave a z-score of -0.0215.

Regarding `C/C(=N\NC(=O)COc1ccc(C(C)(C)C)cc1)c1ccc(-n2ccnc2)cc1`, the z-score is 0.123.

As to `Cc1ccc(Cn2c(CN3CC(C)OC(C)C3)nc3c2c(=O)[nH]c(=O)n3C)cc1` (stereo not given), the z-score is 0.0226.

With `Fc1ccccc1NC(=S)N/N=C/c1ccccc1Br`, the z-score was 13.4 (active).

In the case of `Oc1cccc(NC(=S)Nc2ccc(SC(F)F)cc2)c1`, the z-score came out at 2.92.

On to `CCOc1ccc2c(c1)n(CO)c(=S)n2CO`, for which the z-score was found to be 0.0706.

Turning to `c1ccc2c(c1)ncn2CCC1CCCCC1`, the z-score is 0.093.

In the case of `COC(=O)c1sccc1NC(=O)CSc1ccccc1NS(=O)(=O)c1ccc(Cl)cc1`, the z-score was 3.6 (active).

Regarding `Cc1ccc(C(=O)Nc2nc(=O)n(C(=O)C3CC3)s2)cc1`, the z-score was -0.185.

As to `CCOC(=O)c1ccc(NC(=O)CSc2nnc(COc3ccccc3)n2C)cc1`, the z-score is -0.177.

The molecule `CCOC(=O)C1C(=O)C=C(c2ccc(NS(C)(=O)=O)cc2)CC1c1ccco1` (stereo not given) registered a z-score of 2.57.

`O=C(NC1CCCCC1)C(c1ccc2ncccc2c1)N(Cc1ccc2c(c1)OCO2)C(=O)c1cccs1` (stereo not given) displayed a z-score of 0.00177.

`Cc1ccc(NC(=O)c2csnn2)c(C)c1`: the z-score amounted to 0.804.

For `O=C(c1ccco1)N1CCN(S(=O)(=O)c2ccc(S(=O)(=O)NC3CC3)cc2)CC1`, the z-score was -0.31.

For the molecule `CCOC(=O)c1cccc(NC(=O)C2CCCN2S(=O)(=O)c2cccc3cccnc23)c1` (stereo not given), the z-score is -0.226.

For the molecule `C1CCC2(CC1)OCC1(CO2)COC2(CCCCC2)OC1`, the z-score was 3.83 (active).

As to `Nc1nc(SCc2ccccc2)[nH]c(=O)c1-c1ccccc1`, the z-score is -0.741.

With `COc1ccc(/C(N)=N/OC(=O)Oc2ccccc2)cc1OC`, the z-score was -0.183.

`COC(=O)c1cc2ccccc2c(-c2c(O)ccc3ccccc23)c1O`: the z-score turned out to be 0.0387.

On to `Cc1noc(/C=C/N(C)C)c1S(=O)(=O)N(C)CC(=O)NC1CCCCC1`, for which the z-score was 2.18.

For `CCCn1c(C)cc(=O)c2cc(NC(=O)c3cnccn3)ccc21`, the z-score is -0.106.

Take `Cc1cc(NS(=O)(=O)c2ccc(NC(=O)c3cc(-c4ccccc4Cl)nc4ccccc34)cc2)no1`: the z-score stood at -1.51.

Take `CCCCNC(=O)/C=C/c1cccs1`: the z-score was -0.364.

`CCCC(=O)Nc1ccc(C(=O)N/N=C2\CC(=O)CC(C)(C)C2)cc1`: the z-score was -0.113.

For `CCOC(=O)C1=C(C)C(c2ccccc2)NC(=S)N1` (stereo not given), the z-score turned out to be 0.0117.

Regarding `CCN1CCCC1CNC(=O)CSCc1nc(-c2ccccc2C)oc1C` (stereo not given), the z-score is 4.01 (active).

For the molecule `COc1ccccc1NC(=S)NCc1ccc2c(c1)OCO2`, the z-score is -0.0224.

For the molecule `CCn1c(SCC(=O)Nc2ccccc2OC)nc2ccccc2c1=O`, the z-score is -0.373.

Regarding `COc1ccc(C(=O)/C=C/c2cn(CC(O)CN3CCOCC3)c3ccccc23)cc1` (stereo not given), the z-score is -0.177.

`Cc1cc(C)c2nc(SCC(=O)NCCN3C(=O)CSC3=O)cc(C)c2c1` gave a z-score of -0.238.

`O=C(NC1CCCC1)C(c1cccnc1)N(C(=O)c1csnn1)C1CCCC1` (stereo not given) registered a z-score of -0.145.

For `CC(C)(C)NC(=O)C(c1ccncc1)N(C(=O)c1csnn1)c1ccccc1` (stereo not given), the z-score was 6.21 (active).

`CCOc1ccc(C(=O)NC(=S)N(Cc2ccccc2)Cc2ccccc2)cc1`: the z-score was 11.7 (active).

`CCn1cc(C(=O)OCC(=O)c2cc(C)n(-c3ccccc3F)c2C)c(=O)c2ccc(C)nc21` gave a z-score of -0.711.

Molecule `COc1ccc2c(c1)NC1(O)c3ccccc3C(=O)C21O` (stereo not given) registered a z-score of 0.297.

Regarding `Cc1nc(N2CCN(C)CC2)c2c(C)c(C(=O)Nc3ccc(C)c(F)c3)sc2n1`, the z-score was -0.555.

On to `COCCC(=O)NC12CC3CC(CC(C3)C1)C2`, for which the z-score was -0.301.

In turn, `CCc1cc2c(N[C@@H](C)C(=O)O)ncnc2s1` registered a z-score of 0.00833.

Regarding `COc1ccccc1C(=O)NNC(=O)c1ccc(F)cc1`, the z-score is 0.0416.

As to `CCCn1nnc(NC(=O)COc2ccc(Cl)cc2)n1`, the z-score was -0.244.

The molecule `COc1ccc(C(C(=O)NC(C)(C)C)N(C(=O)CNC(=O)c2cccs2)c2ccc(C(C)C)cc2)cc1OC` (stereo not given) had a z-score of -0.16.

Molecule `Cc1[nH]n(-c2ccc([N+](=O)[O-])cc2)c(=O)c1C=NCCc1c(C)[nH]c2ccccc12` registered a z-score of -0.0759.

As for `CCn1c(-c2cccc(Br)c2)n[nH]c1=S`, the z-score is 2.35.

On to `Cn1c(=O)c2cc(S(=O)(=O)N3CCOCC3)ccc2n(C)c1=O`, for which the z-score is 0.139.

`Cc1ccc(NC(=O)CSCC#N)cc1Cl` yielded a z-score of -0.0832.

For `COc1ccc(CNC(=O)CCc2c(C)nc3ncnn3c2C)cc1`, the z-score turned out to be 0.418.

Molecule `CCc1ccc2c(c1)c(N=NC1=NC(=O)CS1)c(O)n2C` came in with a z-score of 2.09.

`Cc1cc(=O)[nH]c(-n2nc(C)c(Oc3ccccc3O)c2C)n1` returned a z-score of -0.0623.

As for `C=CCOc1cccc(C2/C(=C(/O)c3ccccc3)C(=O)C(=O)N2CCN2CCOCC2)c1` (stereo not given), the z-score was -0.193.

In turn, `CCc1nc(C)cn1S(=O)(=O)c1cc(C)c(OC)cc1C` returned a z-score of 0.289.

On to `O=C(NC(=S)N1CCCCC1)C12CC3CC(CC(C3)C1)C2`, for which the z-score is 5.6 (active).

With `COCCN(C(=O)COc1ccccc1)c1nnc(-c2cccnc2)s1`, the z-score was found to be -0.132.

For `Cc1cc(C)c2oc(-c3ccc(C)c(NC(=S)NC(=O)c4cccs4)c3)nc2c1`, the z-score was 3.57 (active).

As for `Cc1ccc(C)c(NC(=S)NNC(=O)c2csc3c2CCCC3)c1`, the z-score is 7.26 (active).

Molecule `COc1ccccc1NC(=O)COc1ccc(Br)cc1CO` gave a z-score of 2.95.

For the molecule `COc1ccc2nc(/N=C/c3c(C)[nH]n(-c4ccc(C)cc4C)c3=O)sc2c1`, the z-score is 15.7 (active).

Regarding `Cc1cc(C(F)(F)F)nn1Cc1n[nH]c(=S)n1-c1cccc(Cl)c1`, the z-score was -0.0907.

`CCOC(=O)N1CCN(C(=O)c2ccc(CNS(=O)(=O)c3ccc(C)cc3)cc2)CC1` had a z-score of -0.952.

Turning to `Cc1cc2c(cc1C)NC(=O)CC(C(F)(F)C(F)(F)C(F)(F)F)=N2`, the z-score was -0.139.

`O=C(Nc1ccc(Br)cc1F)c1ccc2c(c1)N(Cc1ccccc1)C(=O)CS2=O` (stereo not given): the z-score is 1.3.

`COc1ccc(OCC(=O)NC(=S)N2CCCc3ccccc32)cc1` had a z-score of 1.72.

`Cc1c(NC(=O)Cn2cnc3c(=O)n(C)c(=O)n(C)c32)cccc1-c1nc2ccccc2o1` showed a z-score of 0.183.

`CC(OC(=O)CCCN1C(=O)c2ccccc2C1=O)C(=O)Nc1ncc(Cl)cc1Cl` (stereo not given): the z-score was 2.08.

The molecule `O=C(CN1CCCC1)Nc1ccc(Oc2ccc(NC(=O)CN3CCCC3)cc2)cc1` came in with a z-score of 2.7.

Molecule `COc1cc2[nH]c(=S)n(CCCN3CCOCC3)c(=O)c2cc1OC` yielded a z-score of 0.0597.

`O=C(NC1CCCCCC1)c1cccc(N2CCCC2=O)c1` returned a z-score of -0.399.

As to `COc1ccc(NC(=O)Nc2ncn(Cc3cccc(C(F)(F)F)c3)n2)cc1OC`, the z-score amounted to 0.0572.

`CSC(=O)NC12CC3CC(CC(C)(C3)C1)C2`: the z-score was 8.08 (active).

For `CN(Cc1ccccc1)c1nc2c(c(=O)[nH]c(=O)n2C)n1CCSc1ncccn1`, the z-score is 0.672.

On to `O=C(OCC1COc2ccccc2O1)c1c(F)cccc1F` (stereo not given), for which the z-score is 0.396.

In the case of `O=C1c2ccccc2NC(c2cn[nH]c2-c2ccccc2)N1O` (stereo not given), the z-score was -0.0761.

In turn, `O=C(CSc1ccc(-c2ccc(F)cc2)nn1)NCc1ccco1` showed a z-score of -0.746.

The molecule `COC(=O)c1ccc(C(=O)OC)c(NC(=O)COC(=O)CC2CC3CCC2C3)c1` (stereo not given) came in with a z-score of -0.338.

On to `CCOc1ccc(N2C(=O)/C(=C/c3cc(OC)c(OC)c(OC)c3)N(CC(=O)OC)C2=S)cc1`, for which the z-score is 14.1 (active).

`COc1ccc(N=C2SC(C(N)=O)CC(=O)N2CCc2ccc(OC)c(OC)c2)cc1` (stereo not given) returned a z-score of -0.154.

`O=C(Nc1ncccn1)c1cc([N+](=O)[O-])cc([N+](=O)[O-])c1` showed a z-score of -0.131.

`O=C(COC(=O)CCCSc1nc2ccccc2[nH]1)NC(=O)NC1CCCC1` yielded a z-score of -0.664.

Values taken from PubChem BioAssay AID488969 (Vanderbilt High Throughput Screening Facility, 2010).
